# Cycloheximide cs = counter-screen hit for Shiga toxin inhibitors, cycloheximide; cell reporter, cycloheximide protein synthesis inhibition counterscreen; max response, %; hit rate 12% among 300,000; AID 2314; in the data active = max response mostly above about 13%, no sharp cut-off; inactive = mostly below about 14%; note: read at 38.3 µM for the half of the compounds with a filed dose; 0% is about no effect
# HCMV antiviral = inhibitors of human cytomegalovirus. activity change, negative = inhibition, % at 57.5 µM. HFF cells, HCMV-luciferase reporter, 72 h; stronger effect = lower value. hit rate 4.5% among 410,000; in the data active = activity change below about -60%; inconclusive = no clear call, values can overlap the other calls; inactive = above about -39%; note: % is set by controls: 0 for no effect and ±100 for the full control effect
#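 Screen run at 2 compound doses on HFFs infected with reporter HCMV, MOI 1 PFU/cell. Luciferase activity from cell lysates at 72 h post infection gave inhibition relative to buffer-only and Salinomycin wells.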
# Pf growth 96h = P. falciparum growth inhibition at 96 hour, primary screen for plastid delayed-death inhibitors | hit rate 6.9% among 320,000 | P. falciparum luciferase reporter growth, 96 h | Potency, µM (doses to about 28.7 µM), inactives show top-dose activity change, negative = inhibition, most hits filed as inhibitors; note: potency is the fitted concentration of half-maximal effect; % is set by controls: 0 for no effect and ±100 for the full control effect
#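 P. falciparum expressing integrated firefly luciferase grown in erythrocytes (2% hematocrit, 0.05% parasitemia final) with compounds for 96 hours at 37 C, 5% CO2. Growth inhibition read as loss of luminescence after adding luciferase detection reagent.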
# Pf growth 48h = P. falciparum growth inhibition at 48 hours (one generation); P. falciparum luciferase growth in erythrocytes, 48 h; Potency, µM (doses to about 28.7 µM), without a hit: at the top dose activity change, negative = inhibition, most hits filed as inhibitors; hit rate 5.9% among 310,000; note: potency is the fitted concentration of half-maximal effect; % is set by controls: 0 for no effect and ±100 for the full control effect
#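 First compound was added to culture medium, then infected red cells at 0.1% parasitemia and 2% hematocrit (final). After incubation at 37 C under 5% CO2, luciferase detection reagent was dispensed and light output recorded.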
# Shiga toxin inh = blocks Shiga toxin action in Vero cells | AID 2315 | inhibition, % at 38.7 µM | Vero cells, Shiga toxin protein synthesis inhibition reporter | hit rate 9.2% among 290,000; in the data active = inhibition mostly above about 28%, no sharp cut-off; inactive = mostly below about 43%; note: 0% is about no effect
# * hit, by the source's call; ? = inconclusive; / = no result shown; [ ] = dose if it differs, or a comment. Rows were chosen to be rich in hits. Some 20% of all compounds tested hit in one or more screens of this group. Unless noted, calls come from the whole dose curve; as a rule, active = well fitted inhibition curve with a large enough effect; inconclusive = small, poorly fitted or top-dose-only effect, or another doubt; inactive = no such curve, though single readings can be large or run the other way.
SMILES,Cycloheximide cs,HCMV antiviral,Pf growth 96h,Pf growth 48h,Shiga toxin inh
C/C(=N/NS(=O)(=O)c1ccc(CC(C)C)cc1)c1ccncc1,-5,-66*,-29%,5%,-5
CCN(CC)c1ccc(/C=N/NC(=O)Cc2cccs2)cc1,33*,-17,?,-1%,31
O=C(NCCc1ccccc1)c1ccc(Cl)cc1[N+](=O)[O-],27*,-20,106%,72%,67*
O=C(NCc1ccccc1)C1CCCN(c2ncnc3c2nc2n3CCCCC2)C1 (configuration not stated),-3,?,4%,?,-9
COCC1CCN(C(=O)c2cc(COc3ccc(F)cc3Cl)on2)C1 (configuration not stated),/,4,/,/,/
O=C(Nc1ncccc1O)c1ccc2c(c1)OCO2,/,-8,4.1µM*,9.3µM*,/
CSc1nnc(NC(=O)c2nc(S(=O)(=O)Cc3ccccc3F)ncc2Cl)s1,51*,-96*,?,14%,36*
CC(=O)N(c1nc2ccccc2s1)N1C(=O)c2ccccc2C1=O,/,-5,/,/,/
Cc1cc(NC(=O)CSCC(=O)OCC(=O)c2ccc(Br)cc2)no1,/,10,/,/,/
COc1ccc(C2C(C(C)=O)=C(O)C(=O)N2c2ccc(C)cc2)cc1 (configuration not stated),3,-19,-1%,10%[0.00184 µM],5
O=C(CCCl)N1CCN(c2nc(-c3ccccc3)cs2)CC1,33*,?,?,22%,69*
O=C(CC(Cc1ccccc1)C(=O)O)Nc1cccc(C(F)(F)F)c1 (configuration not stated),-2,69,?,-22%,-1
Cc1ccc(C(=O)N/N=c2\sc3ccccc3n2C)cc1,20*,-31,-14%,22%,-6
CC(=O)c1ccc(S(=O)(=O)Nc2ccc(C(=O)NCC(c3ccco3)N3CCCC3)cc2)cc1 (configuration not stated),/,-27,/,/,/
Cn1c(C(=O)N2CCN(C(=O)c3ccco3)CC2)cc2c(=O)n3ccccc3nc21,-2,14,4.7µM*,19%,11
CSc1sc(-c2n[nH]c(=S)n2C)c2c1C=CCC2,-3,5,5.9µM*,?,-6
CC/C(=N/Nc1ccccc1C)c1cnnc(SC)n1,1,9,2.3µM*,4.1µM*,-6
CC(C)Cn1[nH]c2c3c(ccc2c1=O)C(=O)c1ccccc1C3=O,27*,/,?,10µM*,61
CC(C)c1ccc(/C=C/c2[nH]c(=O)[nH]c(=O)c2[N+](=O)[O-])cc1,13*,46,-15%,-13%,19*
COc1ccc(NC(=O)c2cccnc2Cl)c(S(=O)(=O)N2CCOCC2)c1,-2,14,/,21%,-22
CCc1ccc(C2=Nn3c(nnc3-c3cccs3)SC2)cc1,-5,-10,1.9µM*,2.1µM*,-23
N#CCCNS(=O)(=O)c1ccc(C(=O)OCCCOC(=O)c2ccc(S(=O)(=O)NCCC#N)cc2)cc1,-8,5,13%,23%,-20
COc1ccccc1CNC(=O)CCC(=O)N1CCOc2ccc(Cl)cc21,-4,2,?,-6%,3
O=S(=O)(c1ccccc1)c1nc(-c2ccco2)oc1Nc1ccccc1,25*,-62*,?,?,90*
COc1ccc(-c2nnc(-c3ccc(F)cc3)o2)cc1,48*,17,10%,236%,90*
SMILES,Cycloheximide cs,HCMV antiviral,Pf growth 96h,Pf growth 48h,Shiga toxin inh
N#Cc1cc(-c2ccccc2)cnc1Sc1ccccc1,27*,33,41%,30%,55*
CSc1nc2n(n1)C(C)C1=C(CCCC1=O)N2 (configuration not stated),-4,-18,2.9µM*,3%,-1
CC1Cc2ccccc2N1CC(=O)NC(=O)NC1CCCCC1 (configuration not stated),-3,6,-19%,?,-7
CNc1nnc(CSc2nc3ccccc3s2)s1,22*,51,0%,60%,84*
COc1ccc(CC(=O)Nc2cccc(-c3nnc(-c4cccc(C)c4)o3)c2)cc1OC,46*,-17,/,?,52*
COc1ccccc1CCNC(=O)C(=O)NCC1CCCN1S(=O)(=O)c1ccccc1 (configuration not stated),/,-37,15µM*,?,/
O=C1Nc2ccccc2NC(c2cccc(Br)c2)=C1N(C(=O)C(=O)c1cccs1)c1ccccc1,/,-88*,/,/,/
COc1ccc(-n2c(=S)[nH]c3cc(C(=O)Nc4cc(C(N)=O)ccc4OC)ccc3c2=O)c(OC)c1,-8,-36,0%,-23%,3
COc1cccc(-n2nnnc2SCC(=O)NC2CCCC2)c1,-3,-2,-4%,/,-4
N#Cc1c(Nc2ccccc2)sc(C(=O)c2ccccc2)c1N,8,-28,25%,13%,12
O=C(O)C1CSC(c2ccccc2Cl)N1C(=O)c1ccc(Cl)cc1 (configuration not stated),-4,-61*,-3%,-8%,-15
O=C(NCc1ccc(F)cc1)c1cnc(N2CCCCC2)c2ccccc12,/,7,/,/,/
COc1ccccc1OC(C)C(=O)Nc1ccccc1C(=O)NCC1CCCO1 (configuration not stated),-4,-26,18%,-19%,-8
CCOc1ccc2cc(C#N)c(SCC(=O)N3CCC(C)CC3)nc2c1,1,?,29%,9.3µM*,-5
CCOc1ccc(NC(=O)N2CCC(C(N)=O)(N3CCCCC3)CC2)cc1,-2,7,13µM*,2%,-2
Cc1ccsc1-c1cc2nc(NCCCN(C)C)n(C)c(=O)c2s1,/,87,/,/,/
O=C(CN(c1ccccn1)S(=O)(=O)c1ccccc1)N/N=C/c1cccc([N+](=O)[O-])c1,-2,-26,2%,18%,-9
CN(Cc1ccc(Br)cc1)CC(O)COc1cccc(Br)c1 (configuration not stated),-13,?,-9%,-18%,-11
CC(=O)OC1CC2(O)C3CCC4CC(O)CCC4(C)C3CCC2(C)C1C1=CC(=O)OC1 (configuration not stated),/,-97*,/,/,/
Cc1ccc(-c2csc(NC(=O)c3ccccc3Cl)c2C(=O)O)cc1,23*,16,40%,15%,40*
CCOc1ccc(N(C)C(=O)C2CCN(S(=O)(=O)c3c(C)noc3/C=C/c3ccc(C)cc3)CC2)cc1,/,96,/,/,/
COc1cc(N2CCCC2)c(OC)cc1/C=C(/C#N)c1ccc(F)cc1,-1,?,-26%,10µM*,12
OC1c2c(F)cccc2N=C2CCCCCN21 (configuration not stated),/,18,/,/,/
CCc1cnc2c(c1SCc1ccccc1C)c(=O)n(C)c(=O)n2C,/,28,/,/,/
Cc1cccc(C(=O)n2cnnc2N)c1,7,-31,-49%,10µM*,-11
SMILES,Cycloheximide cs,HCMV antiviral,Pf growth 96h,Pf growth 48h,Shiga toxin inh
CCc1cc2c(=O)n(CC(=O)NC3CCCCC3)cnc2s1,7,-3,8%,1%,-18
CC(=O)Nc1cccc(C(=O)/C=C/c2ccc(Br)cc2)c1,-5,-71*,26%,?,-1
Cc1ccc(CSCC(=O)NCc2ccc(F)cc2)cc1,16,-15,?,11%,-1
CN(C)N1C(N)=C(C#N)C(c2ccc3c(c2)OCO3)C2=C1CC(C)(C)CC2=O (configuration not stated),-2,19,?,-15%,-4
Cc1ccc(N2C(=O)NC(NS(=O)(=O)c3ccc(Cl)cc3)(C(F)(F)F)C2=O)cc1C (configuration not stated),/,-24,/,/,/
Fc1ccc2cc(C3=CCCCC3)ncc2c1,/,-95*,/,/,/
Cc1ccc2nc(Cn3cc(C(F)(F)F)ccc3=O)cc(=O)n2c1,-3,?,-10%,3%,5
COc1ccc(OC)c(NC(=O)c2ccc(-c3nc(CSc4ccccc4)c(C)o3)cc2)c1,/,-15,/,/,/
